These results are taken from PubChem BioAssay (Tox21).

Values joined by “and” are separate entries in the source; they are usually repeats but may differ in a detail not shown here. Identical values can stand only once. Records with an inconclusive call do not appear. Where a call stands in place of a potency, no number is given. A structure can be active in one record and inactive in another. Active and inactive are the calls of the source. Calls come from the whole dose curve; as a rule, active = well fitted curve in the direction sought with a large enough effect in the repeat runs; inconclusive = weak or mixed curves; inactive = no such curve, though single readings can be large; an effect the other way counts as inactive or inconclusive.

A short description of the first assay: A CellTox Green Cytotoxicity Assay to monitor cytotoxicity in HepG2 cells - 24 hour (AID 1224878). Note: nearly all actives have a fitted effect of over 45% in size. Note: potency is the fitted concentration of half-maximal effect. The conditions noted are these: CellTox Green fluorescence; series mostly up to 76.8 µM; cytotoxicity: at the top concentration. An outline of the steps:
(§1)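 Read-out is fluorescence of a cyanine dye excluded from live cells that stains DNA of dead HepG2 cells, with signal proportional to cytotoxicity. Plates were read at 0, 8, 16, 24, 32 and 40 h after compound addition.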
`CC(C)C(=O)Nc1ccc([N+](=O)[O-])c(C(F)(F)F)c1`: the Potency result is “inactive”.

Take `CN(N=O)C(=O)N[C@@H]1[C@@H](O)[C@H](O)[C@@H](CO)O[C@@H]1O`: the Potency result is “inactive”.

On to `NS(=O)(=O)O`, for which the Potency result was “inactive”.

With `C=CCc1ccc(O)c(OC)c1`, the Potency result was “inactive”.

Turning to `C/C=C/C=C/C(=O)O`, the Potency result was “inactive”.

Take `Cc1ncc([N+](=O)[O-])n1C`: the Potency result was “inactive”.

For the compound `CN(C)CCOC(C)(c1ccccc1)c1ccccn1` (configuration not stated), the Potency entry is “inactive”.

Consider `COc1ccc2c(c1)c(CC(=O)O)c(C)n2C(=O)c1ccc(Cl)cc1`, for which the Potency result is “inactive”.

Turning to `CN(C)C(=O)Nc1ccc(Cl)c(Cl)c1`, the Potency entry is “inactive”.

Take `O=c1[nH]cc(F)c(=O)[nH]1`: the Potency entry is “inactive”.

On to `O=C(O)CC(O)C(=O)O` (configuration not stated), for which the Potency entry was “inactive”.

For `CC(=O)Nc1c(I)c(NC(C)=O)c(I)c(C(=O)O)c1I`, the Potency result is “inactive”.

Regarding `Cc1c(C(=O)O)c(O)cc2c1C(=O)c1c(O)c([C@@H]3O[C@H](CO)[C@@H](O)[C@H](O)[C@H]3O)c(O)c(O)c1C2=O`, the Potency result is “inactive”.

Consider `CCCCC1(COC(=O)CCC(=O)O)C(=O)N(c2ccccc2)N(c2ccccc2)C1=O`, for which the Potency entry is “inactive”.

Consider `Cc1ncc([N+](=O)[O-])n1CCO`, for which the Potency entry was “inactive”.

For the compound `CCCCOC(=O)c1ccc(O)cc1`, the “cytotoxicity” value was 4.58% [at 35.3 µM] (inactive).

For the compound `O=S1(=O)OC(c2ccc(O)cc2)(c2ccc(O)cc2)c2ccccc21`, the Potency result was “inactive”.

On to `NC(=O)c1cccnc1`, for which the Potency entry is “inactive”.

Turning to `CC(=O)C(=O)O`, the Potency entry is “inactive”.

With `O=C1NS(=O)(=O)c2ccccc21`, the Potency entry was “inactive”.

Take `F[B-](F)(F)F`: the Potency result was “inactive”.

Turning to `CC(C)c1c(C(=O)Nc2ccccc2)c(-c2ccccc2)c(-c2ccc(F)cc2)n1CC[C@@H](O)C[C@@H](O)CC(=O)O`, the Potency was 2.98 µM (active) and 45.8 µM (active) and 4.77 µM (active).

For `Cc1cc(C)nc(NS(=O)(=O)c2ccc(N)cc2)n1`, the Potency entry was “inactive”.

With `CN(C)CCOC(c1ccccc1)c1ccccc1`, the Potency result was “inactive”.

In the case of `CCCC[P+](CCCC)(CCCC)CCCC`, the Potency result is “inactive”.

On to `C=C(C)C(=O)OCC(C)O` (configuration not stated), for which the Potency entry was “inactive”.

`Nc1ccc(S(N)(=O)=O)cc1`: the Potency result is “inactive”.

In the case of `CS(=O)(=O)OCCCCOS(C)(=O)=O`, the Potency result was “inactive”.

Take `CCOC(N)=O`: the Potency entry was “inactive”.

The next assay is described as follows: A CellTox Green Cytotoxicity Assay to monitor cytotoxicity in HepG2 cells - 40 hour (AID 1224879). Note: nearly all actives have a fitted effect of over 40% in size. Note: potency is the fitted concentration of half-maximal effect. To be noted: CellTox Green fluorescence; series mostly up to 76.8 µM; cytotoxicity increase: at the top concentration. An outline of the steps:
as §1
Consider `CC(C)C(=O)Nc1ccc([N+](=O)[O-])c(C(F)(F)F)c1`, for which the Potency result is “inactive”.

For the compound `CN(N=O)C(=O)N[C@@H]1[C@@H](O)[C@H](O)[C@@H](CO)O[C@@H]1O`, the Potency result was “inactive”.

Consider `NS(=O)(=O)O`, for which the Potency entry is “inactive”.

Take `C=CCc1ccc(O)c(OC)c1`: the Potency result is “inactive”.

In the case of `C/C=C/C=C/C(=O)O`, the Potency entry was “inactive”.

Turning to `Cc1ncc([N+](=O)[O-])n1C`, the Potency result was “inactive”.

In the case of `CN(C)CCOC(C)(c1ccccc1)c1ccccn1` (configuration not stated), the Potency entry is “inactive”.

As for `COc1ccc2c(c1)c(CC(=O)O)c(C)n2C(=O)c1ccc(Cl)cc1`, the Potency result is “inactive”.

On to `CN(C)C(=O)Nc1ccc(Cl)c(Cl)c1`, for which the Potency result was “inactive”.

As to `O=c1[nH]cc(F)c(=O)[nH]1`, the Potency was 45.3 µM (active) and inactive.

As for `O=C(O)CC(O)C(=O)O` (configuration not stated), the Potency entry was “inactive”.

Turning to `CC(=O)Nc1c(I)c(NC(C)=O)c(I)c(C(=O)O)c1I`, the Potency entry was “inactive”.

With `Cc1c(C(=O)O)c(O)cc2c1C(=O)c1c(O)c([C@@H]3O[C@H](CO)[C@@H](O)[C@H](O)[C@H]3O)c(O)c(O)c1C2=O`, the Potency entry is “inactive”.

Take `CCCCC1(COC(=O)CCC(=O)O)C(=O)N(c2ccccc2)N(c2ccccc2)C1=O`: the Potency entry was “inactive”.

For `Cc1ncc([N+](=O)[O-])n1CCO`, the Potency result was “inactive”.

For `CCCCOC(=O)c1ccc(O)cc1`, the “cytotoxicity increase” value is 0.618% [at 35.3 µM] (inactive).

Turning to `O=S1(=O)OC(c2ccc(O)cc2)(c2ccc(O)cc2)c2ccccc21`, the Potency result is “inactive”.

Turning to `NC(=O)c1cccnc1`, the Potency entry is “inactive”.

Take `CC(=O)C(=O)O`: the Potency entry was “inactive”.

Turning to `O=C1NS(=O)(=O)c2ccccc21`, the Potency result was “inactive”.

Turning to `F[B-](F)(F)F`, the Potency entry was “inactive and 39.5 µM (active)”.

Take `CC(C)c1c(C(=O)Nc2ccccc2)c(-c2ccccc2)c(-c2ccc(F)cc2)n1CC[C@@H](O)C[C@@H](O)CC(=O)O`: the Potency was 4.21 µM (active) and 5.13 µM (active) and 7.56 µM (active).

As for `Cc1cc(C)nc(NS(=O)(=O)c2ccc(N)cc2)n1`, the Potency entry is “inactive”.

With `CN(C)CCOC(c1ccccc1)c1ccccc1`, the Potency entry was “inactive”.

For the compound `CCCC[P+](CCCC)(CCCC)CCCC`, the Potency entry is “inactive”.

For `C=C(C)C(=O)OCC(C)O` (configuration not stated), the Potency result was “inactive”.

For `Nc1ccc(S(N)(=O)=O)cc1`, the Potency result is “inactive”.

As for `CS(=O)(=O)OCCCCOS(C)(=O)=O`, the Potency entry is “inactive”.

On to `CCOC(N)=O`, for which the Potency result was “inactive”.

A short description of the next assay: qHTS RealTime-Glo MT Cell Viability Assay in HEK293 cells - 0 hour (AID 1224880). Note: top concentration of the series differs between compounds; nearly all actives have a fitted effect of over 45% in size. The conditions noted are these: RealTime-Glo luminescence; series mostly up to 76.8 µM; activity change, negative = cytotoxicity: at the top concentration. An outline of the steps: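 Cells were seeded together with NanoLuc luciferase and a prosubstrate that viable cells reduce to a luciferase substrate. After a 5 h incubation at 37 C/5% CO2, compounds were added and luminescence was measured repeatedly during 40 h of treatment.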
As to `CC(C)C(=O)Nc1ccc([N+](=O)[O-])c(C(F)(F)F)c1`, the Potency result is “inactive”.

Turning to `CN(N=O)C(=O)N[C@@H]1[C@@H](O)[C@H](O)[C@@H](CO)O[C@@H]1O`, the Potency result is “inactive”.

Take `NS(=O)(=O)O`: the Potency entry is “inactive”.

With `C=CCc1ccc(O)c(OC)c1`, the Potency result was “inactive”.

`C/C=C/C=C/C(=O)O`: the Potency entry is “inactive”.

For `Cc1ncc([N+](=O)[O-])n1C`, the Potency entry is “inactive”.

`CN(C)CCOC(C)(c1ccccc1)c1ccccn1` (configuration not stated): the Potency result was “inactive”.

In the case of `COc1ccc2c(c1)c(CC(=O)O)c(C)n2C(=O)c1ccc(Cl)cc1`, the “activity change, negative = cytotoxicity” value was -17.7% (inactive).

`CN(C)C(=O)Nc1ccc(Cl)c(Cl)c1`: the Potency result was “inactive”.

As for `O=c1[nH]cc(F)c(=O)[nH]1`, the Potency result is “inactive”.

Take `O=C(O)CC(O)C(=O)O` (configuration not stated): the Potency result was “inactive”.

Take `CC(=O)Nc1c(I)c(NC(C)=O)c(I)c(C(=O)O)c1I`: the Potency entry was “inactive”.

Regarding `Cc1c(C(=O)O)c(O)cc2c1C(=O)c1c(O)c([C@@H]3O[C@H](CO)[C@@H](O)[C@H](O)[C@H]3O)c(O)c(O)c1C2=O`, the Potency result was “inactive”.

Turning to `CCCCC1(COC(=O)CCC(=O)O)C(=O)N(c2ccccc2)N(c2ccccc2)C1=O`, the Potency result is “inactive”.

Regarding `Cc1ncc([N+](=O)[O-])n1CCO`, the Potency entry was “inactive”.

As for `CCCCOC(=O)c1ccc(O)cc1`, the Potency entry was “inactive”.

Take `O=S1(=O)OC(c2ccc(O)cc2)(c2ccc(O)cc2)c2ccccc21`: the “activity change, negative = cytotoxicity” value was -10.6% (inactive).

In the case of `NC(=O)c1cccnc1`, the Potency result is “inactive”.

As to `CC(=O)C(=O)O`, the Potency result is “inactive”.

`O=C1NS(=O)(=O)c2ccccc21`: the Potency entry is “inactive”.

On to `F[B-](F)(F)F`, for which the Potency entry is “inactive”.

Take `CC(C)c1c(C(=O)Nc2ccccc2)c(-c2ccccc2)c(-c2ccc(F)cc2)n1CC[C@@H](O)C[C@@H](O)CC(=O)O`: the Potency entry is “inactive”.

With `Cc1cc(C)nc(NS(=O)(=O)c2ccc(N)cc2)n1`, the Potency entry was “inactive”.

Take `CN(C)CCOC(c1ccccc1)c1ccccc1`: the Potency entry is “inactive”.

As to `CCCC[P+](CCCC)(CCCC)CCCC`, the Potency entry is “inactive”.

In the case of `C=C(C)C(=O)OCC(C)O` (configuration not stated), the Potency result is “inactive”.

Turning to `Nc1ccc(S(N)(=O)=O)cc1`, the Potency result was “inactive”.

As for `CS(=O)(=O)OCCCCOS(C)(=O)=O`, the Potency result is “inactive”.

Turning to `CCOC(N)=O`, the Potency result was “inactive”.
